Results as given in PubChem BioAssay (NCATS).
Results filed as inconclusive are left out. Active and inactive are the calls of the source. The call rests on the fitted dose curve; in most records, active means well fitted curve in the direction sought with a large enough effect; inconclusive means small, poorly fitted or top-dose-only effect, or another doubt; inactive means no such curve, though single readings can be large; an effect the other way counts as inactive or inconclusive.

Columns and labels:
[1] = molecular target: Rap guanine nucleotide exchange factor 3 (Homo sapiens) (UniProt O95398); assay: Confirmatory qHTS for antagonist of cAMP-regulated guanine nucleotide exchange factor 3 (EPAC1) (AID 1645880); conditions: EPAC1 Rap1B-BODIPY-GDP exchange, fluorescence; activity, negative = inhibition: at 115 µM (top of the series); further: nearly all actives have a fitted effect of over 55% in size; further: potency means the concentration at half of the fitted maximal effect;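 on activity, negative = inhibition: plate controls were DMSO only for no effect and full effect of the ATA control for full effect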
Outline: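 Nucleotide exchange uses 100 nM EPAC1, 250 nM RAP1B-BODIPY-GDP and 50 uM GDP, with compounds in a concentration-titration series. After 5 min at room temperature, fluorescence (480 nm ex/540 nm em) is read every 5 min for 30 min. Data are normalized to control ATA and DMSO.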

[2] = molecular target: Rap guanine nucleotide exchange factor 3 (Homo sapiens) (UniProt O95398); assay: Confirmatory qHTS for agonist of cAMP-regulated guanine nucleotide exchange factor 3 (EPAC1) (AID 1645881); conditions: EPAC1 Rap1B BODIPY-GDP exchange fluorescence; series mostly up to 154 µM;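 further: EPAC1 catalysed release of BODIPY-GDP from Rap1B seen as fluorescence loss; 100% = effect of cAMP agonist control; nearly all actives have a fitted effect of over 75% in size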
[3] = molecular target: Rap guanine nucleotide exchange factor 4 (Homo sapiens) (UniProt Q8WZA2); assay: Confirmatory qHTS for agonist of cAMP-regulated guanine nucleotide exchange factor 4 (EPAC2) (AID 1645884); conditions: EPAC2 GEF activity, Rap1B-BODIPY-GDP fluorescence; series mostly up to 154 µM;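 further: nucleotide exchange releases bodipy-GDP from Rap1 and this lowers its fluorescence; on the % scale 0 is the no-effect control and ±100 the full control effect; nearly all actives have a fitted effect of over 65% in size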
[4] = molecular target: Rap guanine nucleotide exchange factor 4 (Homo sapiens) (UniProt Q8WZA2); assay: Confirmatory qHTS for antagonist of cAMP-regulated guanine nucleotide exchange factor 4 (EPAC2) (AID 1645885); conditions: EPAC2 Rap1B-BODIPY-GDP exchange fluorescence, biochemical; series mostly up to 12.7 µM; further: nearly all actives have a fitted effect of over 25% in size; further: potency means the concentration at half of the fitted maximal effect; on activity change, negative = inhibition: on the % scale 0 is the no-effect control and ±100 the full control effect
[5] = molecular target: Rap guanine nucleotide exchange factor 3 (Homo sapiens) (UniProt O95398); assay: Counterscreen qHTS for antagonist of cAMP-regulated guanine nucleotide exchange factor 3 (EPAC1) (AID 1645888); conditions: Rap1B-BODIPY-GDP nucleotide exchange, fluorescence; series mostly up to 154 µM;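 further: fluorescence loss as bound BODIPY-GDP is released from Rap1B; % of control where 0% means no effect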
Outline: (§1)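 Rap1B-BODIPY-GDP 250 nM + GDP 50 uM; cpds 7-pt, final 9.74 nM–152 uM (activator mode) or from 7.32 nM upwards (inhibitor mode); RT; FI 480/540 nm at 5 and 30 min, then ± cAMP, reread.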

[6] = molecular target: Rap guanine nucleotide exchange factor 3 (Homo sapiens) (UniProt O95398); assay: Counterscreen qHTS for agonist of cAMP-regulated guanine nucleotide exchange factor 3 (EPAC1) (AID 1645889); conditions: EPAC1 Rap1B-BODIPY-GDP exchange, fluorescence; series mostly up to 154 µM; further: nearly all actives have a fitted effect of over 40% in size; further: potency means the concentration at half of the fitted maximal effect; on activation: % of control where 0% means no effect
Outline: as §1

Chain of Rap guanine nucleotide exchange factor 3 (Homo sapiens) (O95398 whole entry, looked up): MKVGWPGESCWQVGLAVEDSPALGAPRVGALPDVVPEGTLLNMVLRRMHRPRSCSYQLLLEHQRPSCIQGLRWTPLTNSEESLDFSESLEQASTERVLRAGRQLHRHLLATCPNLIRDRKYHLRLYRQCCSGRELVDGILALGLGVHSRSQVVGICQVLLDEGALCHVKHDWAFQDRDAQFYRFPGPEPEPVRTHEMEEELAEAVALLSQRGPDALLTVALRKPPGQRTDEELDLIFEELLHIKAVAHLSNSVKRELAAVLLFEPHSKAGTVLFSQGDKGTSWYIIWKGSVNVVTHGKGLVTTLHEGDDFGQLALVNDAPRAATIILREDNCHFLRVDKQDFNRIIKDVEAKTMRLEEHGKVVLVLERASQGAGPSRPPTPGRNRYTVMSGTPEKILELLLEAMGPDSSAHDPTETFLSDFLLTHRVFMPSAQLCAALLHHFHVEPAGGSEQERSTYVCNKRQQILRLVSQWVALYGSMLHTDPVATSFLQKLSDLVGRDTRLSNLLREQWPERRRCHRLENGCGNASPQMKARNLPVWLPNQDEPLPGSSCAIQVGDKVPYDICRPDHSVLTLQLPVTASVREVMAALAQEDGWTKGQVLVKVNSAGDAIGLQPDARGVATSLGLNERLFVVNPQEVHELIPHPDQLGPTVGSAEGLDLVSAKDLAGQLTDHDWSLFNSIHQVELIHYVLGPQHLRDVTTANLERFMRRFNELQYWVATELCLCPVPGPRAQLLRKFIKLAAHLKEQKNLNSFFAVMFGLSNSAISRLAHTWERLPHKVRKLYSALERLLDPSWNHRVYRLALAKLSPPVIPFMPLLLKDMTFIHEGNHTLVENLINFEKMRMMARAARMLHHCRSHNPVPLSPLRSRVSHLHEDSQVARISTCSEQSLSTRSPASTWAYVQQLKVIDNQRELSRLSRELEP
Chain of Rap guanine nucleotide exchange factor 4 (Homo sapiens) (Q8WZA2 whole entry, looked up): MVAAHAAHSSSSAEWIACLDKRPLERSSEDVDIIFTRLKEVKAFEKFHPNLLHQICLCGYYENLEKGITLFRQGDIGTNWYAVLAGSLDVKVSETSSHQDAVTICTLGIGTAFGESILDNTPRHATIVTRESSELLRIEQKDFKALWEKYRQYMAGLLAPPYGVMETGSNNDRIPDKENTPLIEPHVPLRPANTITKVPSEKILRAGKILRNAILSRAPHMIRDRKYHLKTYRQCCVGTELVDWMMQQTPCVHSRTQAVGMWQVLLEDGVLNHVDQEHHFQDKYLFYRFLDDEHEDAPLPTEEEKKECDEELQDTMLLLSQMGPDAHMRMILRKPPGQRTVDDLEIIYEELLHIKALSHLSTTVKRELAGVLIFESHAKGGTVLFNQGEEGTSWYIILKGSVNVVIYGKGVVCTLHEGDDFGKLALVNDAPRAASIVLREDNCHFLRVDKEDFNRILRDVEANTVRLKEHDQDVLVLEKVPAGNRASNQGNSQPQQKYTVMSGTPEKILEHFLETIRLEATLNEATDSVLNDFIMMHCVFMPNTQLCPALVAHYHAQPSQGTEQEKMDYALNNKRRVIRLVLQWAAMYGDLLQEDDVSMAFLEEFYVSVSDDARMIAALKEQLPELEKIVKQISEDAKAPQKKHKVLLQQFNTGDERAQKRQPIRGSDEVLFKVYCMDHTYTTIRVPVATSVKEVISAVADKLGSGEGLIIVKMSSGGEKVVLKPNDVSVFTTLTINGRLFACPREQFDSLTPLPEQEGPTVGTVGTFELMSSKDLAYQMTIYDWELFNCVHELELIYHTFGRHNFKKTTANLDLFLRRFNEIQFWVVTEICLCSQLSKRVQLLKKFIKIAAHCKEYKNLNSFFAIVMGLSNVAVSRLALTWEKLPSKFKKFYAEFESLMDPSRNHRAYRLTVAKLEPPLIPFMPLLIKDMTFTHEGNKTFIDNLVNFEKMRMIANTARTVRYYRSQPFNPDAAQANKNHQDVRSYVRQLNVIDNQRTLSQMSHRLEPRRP

COc1cnc(-c2ccccc2)c(-c2ccccc2)n1
inactive: Potency [1] | Potency [2] | activation [3] 7.78% [at 17.1 µM, percent relative to cAMP agonist control] | Potency [4] | activity change, negative = inhibition [5] -6.36% [at 30.8 µM] | activation [6] -4.28% [at 30.8 µM]

CC1=NOC(=O)/C1=C\c1ccc(-c2ccccc2Br)o1
inactive: Potency [2] | Potency [3] | Potency [4] | Potency [5] | Potency [6]
active: Potency [1] 21.3 µM

Cc1nc2c(C(=O)NCCc3ccc(Cl)cc3)c[nH]n2c(=O)c1Cc1ccccc1F
inactive: Potency [2] | Potency [3] | Potency [4] | Potency [5] | Potency [6]
active: Potency [1] 84.9 µM

O=C(c1ccco1)N(Cc1cccs1)c1ccc(F)cc1
inactive: Potency [1] | Potency [2] | Potency [3] | Potency [4] | Potency [5] | Potency [6]

CC1Cc2nc(SCC(=O)N3CCCc4ccccc43)n(C)c(=O)c2S1 (stereo unspecified)
inactive: Potency [1] | Potency [2] | activation [3] -4.86% [at 17.1 µM, percent relative to cAMP agonist control] | Potency [4] | activity change, negative = inhibition [5] -11.9% [at 30.8 µM] | activation [6] 4.66% [at 30.8 µM]

O=C(CSC1=NCCS1)N1N=C(c2cccs2)CC1c1ccc(F)cc1 (stereo unspecified)
inactive: Potency [1] | Potency [2] | activation [3] 6.13% [at 17.1 µM, percent relative to cAMP agonist control] | Potency [4] | activity change, negative = inhibition [5] 4.6% [at 30.8 µM] | activation [6] 21.2% [at 30.8 µM]

COc1ccc(C)cc1NC(=O)c1ccccc1NS(=O)(=O)c1ccc(Cl)s1
active: Potency [1] 75.7 µM
inactive: Potency [2] | Potency [3] | Potency [4] | Potency [5] | Potency [6]

O=C(NN1C(=O)/C(=C\c2ccc(O)c([N+](=O)[O-])c2)SC1=S)c1ccccc1Cl
active: Potency [1] 50.1 µM
inactive: Potency [2] | activation [3] -1.95% [at 17.1 µM, percent relative to cAMP agonist control] | Potency [4] | activity change, negative = inhibition [5] -8.56% [at 30.8 µM] | activation [6] 0.476% [at 30.8 µM]

O=C(O)C1CC(=O)N(c2ccc(OCc3c(F)cccc3Cl)cc2)C1 (stereo unspecified)
inactive: Potency [1] | Potency [2] | Potency [3] | Potency [4] | Potency [5] | Potency [6]

COc1ccc(-c2nc(C)ncc2-c2ccccc2)c(O)c1
inactive: Potency [1] | Potency [2] | activation [3] -0.293% [at 17.1 µM, percent relative to cAMP agonist control] | Potency [4] | activity change, negative = inhibition [5] -10.8% [at 30.8 µM] | activation [6] -4.43% [at 30.8 µM]

COc1ccc(NC(=O)CCCSc2nc(-c3ccco3)cc(C(F)(F)F)n2)cc1
inactive: Potency [1] | Potency [2] | Potency [3] | Potency [4] | Potency [5] | Potency [6]

C[C@H]1CN([C@@H](C)CO)C(=O)CCCn2cc(nn2)CO[C@@H]1CN(C)S(=O)(=O)c1ccc(-n2cccn2)cc1
inactive: Potency [1] | Potency [2] | Potency [3] | Potency [4] | Potency [5] | Potency [6]

Cc1ccc(-c2c3c(=O)n(C)c(=O)n(C)c3c3c(C(F)(F)F)nc4ccccc4n23)cc1
inactive: Potency [1] | Potency [2] | Potency [3] | Potency [4] | Potency [5] | Potency [6]

COc1ccccc1/C=C1\SC(=S)N(NS(=O)(=O)c2ccccc2)C1=O
active: Potency [1] 16.9 µM
inactive: Potency [2] | Potency [3] | Potency [4] | Potency [5] | Potency [6]

CN(CC(=O)Nc1ccccc1Sc1ccccc1)C1CCCCC1
inactive: Potency [1] | Potency [2] | Potency [3] | Potency [4] | Potency [5] | Potency [6]

[O-][n+]1c2ccccc2[n+]([O-])c2cc(O)ccc21
active: Potency [1] 37.9 µM
inactive: Potency [2] | Potency [3] | Potency [4] | Potency [5] | Potency [6]

O=C1CCC/C(=N/NC(=O)c2sc3ccccc3c2Cl)C1
active: Potency [4] 16.9 µM | Potency [6] 22.4 µM
inactive: Potency [1] | Potency [2] | Potency [3] | Potency [5]

CCc1nnc(NS(=O)(=O)c2ccc(NC(=S)NC(=O)c3ccc(Br)cc3)cc2)s1
active: Potency [1] 60.1 µM | Potency [4] 75.7 µM
inactive: Potency [2] | Potency [3] | Potency [5] | Potency [6]

Cc1ccccc1N=C(c1ccccc1)C1C(=O)c2ccccc2C1=O
inactive: Potency [1] | Potency [2] | activation [3] 8.41% [at 17.1 µM, percent relative to cAMP agonist control] | Potency [4] | activity change, negative = inhibition [5] -5.51% [at 30.8 µM] | activation [6] 13.3% [at 30.8 µM]

O=C(N/N=C/c1ccc(-c2ccc(Cl)c(C(=O)O)c2)o1)c1cc2c(ccc3ccccc32)o1
active: Potency [1] 12.6 µM
inactive: Potency [2] | activation [3] 0.332% [at 17.1 µM, percent relative to cAMP agonist control] | Potency [4] | activity change, negative = inhibition [5] -35.1% [at 30.8 µM] | activation [6] 12% [at 30.8 µM]

COC(=O)c1cc(NC(=O)CC2SCCNC2=O)cc(C(=O)OC)c1 (stereo unspecified)
inactive: Potency [1] | Potency [2] | activation [3] 4.81% [at 17.1 µM, percent relative to cAMP agonist control] | Potency [4] | activity change, negative = inhibition [5] 6.38% [at 30.8 µM] | activation [6] 0.776% [at 30.8 µM]

COc1cc(NS(=O)(=O)c2cc3[nH]c(=O)c(=O)[nH]c3cc2C)cc(OC)c1OC
inactive: Potency [1] | Potency [2] | activation [3] 2.04% [at 17.1 µM, percent relative to cAMP agonist control] | Potency [4] | activity change, negative = inhibition [5] -5.07% [at 30.8 µM] | activation [6] 12.2% [at 30.8 µM]

Cc1cc(C)cc(OCCSc2nc(-c3ccc(C(C)(C)C)cc3)nc3cc(=O)[nH]n23)c1
active: Potency [1] 67.5 µM
inactive: Potency [2] | Potency [3] | outcome [4] inactive [at 12.7 µM] | Potency [5] | Potency [6]

COC(=O)COc1ccc(C(c2c(C)[nH][nH]c2=O)c2c(C)[nH][nH]c2=O)cc1
inactive: Potency [1] | Potency [2] | Potency [3] | Potency [4] | Potency [5] | Potency [6]

C/C(=N\NC(=O)c1cc(O)ccc1O)c1cccc(NC(=O)c2ccc(Cl)cc2)c1
active: Potency [1] 75.7 µM
inactive: Potency [2] | Potency [3] | Potency [4] | Potency [5] | Potency [6]

Cc1cc(C)c2cccc(N)c2n1
inactive: Potency [1] | Potency [2] | activation [3] 3.77% [at 17.1 µM, percent relative to cAMP agonist control] | Potency [4] | activity change, negative = inhibition [5] 8.48% [at 30.8 µM] | activation [6] 7.96% [at 30.8 µM]

Cc1ccc(S(=O)(=O)CCC(=O)Nc2sccc2C#N)cc1
inactive: Potency [1] | Potency [2] | activation [3] 6.67% [at 17.1 µM, percent relative to cAMP agonist control] | Potency [4] | activity change, negative = inhibition [5] -10.4% [at 30.8 µM] | activation [6] 34.4% [at 30.8 µM]

C/C(CC(=O)Nc1ccc(Cl)c(C(F)(F)F)c1)=N\NC(=O)c1cnccn1
inactive: Potency [1] | Potency [2] | Potency [3] | Potency [4] | Potency [5] | Potency [6]

CCCSc1nc(C)cc(C)c1S(=O)(=O)c1ccccc1C
inactive: Potency [1] | Potency [2] | Potency [3] | Potency [4] | Potency [5] | Potency [6]

Cc1cccn2cc(CCNC(=O)c3ccco3)nc12
inactive: Potency [1] | Potency [2] | activation [3] 4.04% [at 17.1 µM, percent relative to cAMP agonist control] | Potency [4] | activity change, negative = inhibition [5] -20.8% [at 30.8 µM] | activation [6] 19.7% [at 30.8 µM]

C=C1CCN(C(Cc2ccccc2)C(=O)OC)S(=O)(=O)c2ccc(F)cc21 (stereo unspecified)
inactive: Potency [1] | Potency [2] | activation [3] 11.5% [at 17.1 µM, percent relative to cAMP agonist control] | Potency [4] | activity change, negative = inhibition [5] 2.02% [at 30.8 µM] | activation [6] 14% [at 30.8 µM]

CCc1cc2c(=O)c(-c3nc4ccccc4n3C)coc2c(CN2CCCCC2C)c1O (stereo unspecified)
inactive: Potency [1] | Potency [2] | Potency [3] | Potency [4] | Potency [5] | Potency [6]

COc1ccc(/C=N/Nc2nnc(C)n2N)cc1OC(C)=O
inactive: Potency [1] | Potency [2] | Potency [3] | Potency [4] | Potency [5] | Potency [6]

CC(=O)Nc1sc(/C(C#N)=C\c2cccc(Cl)c2)nc1-c1ccc(C)cc1
inactive: Potency [1] | Potency [2] | activation [3] -17.2% [at 17.1 µM, percent relative to cAMP agonist control] | Potency [4] | activity change, negative = inhibition [5] 148% [at 30.8 µM] | activation [6] 23.7% [at 30.8 µM]

CCOc1cc2c3c(c1)C(C)=CC(C)(C)N3C(=O)C2=O
inactive: Potency [1] | Potency [2] | activation [3] -1.35% [at 17.1 µM, percent relative to cAMP agonist control] | Potency [4] | activity change, negative = inhibition [5] -14.8% [at 30.8 µM] | activation [6] 25% [at 30.8 µM]

Cn1cccc1/C=C1\CCC/C(=C\c2cccn2C)C1=O
active: Potency [1] 75.7 µM | Potency [4] 75.7 µM | Potency [6] 39.8 µM
inactive: Potency [2] | Potency [3] | Potency [5]
